PubChem BioAssay (NCI)
This is part of a sample that, as a whole, favours compounds with a hit. Of some 83,000 tested, about 20% had one in any assay.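 48-hour exposure, single concentration, 96-well plates; percent growth endpoint where 0 means no net growth. Active: below 10.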 Calls of active or inactive are those of the source.

What was measured:
Experiment in all cases: NCI-60 one-dose screen, 48 h (100 = growth as untreated, 0 = no growth, -100 = all killed)
SR leukemia = settings: 10 µM unless noted
RPMI-8226 leukemia = settings: 10 µM unless noted
OVCAR-8 ovarian = settings: 10 µM unless noted
OVCAR-5 ovarian = settings: 10 µM unless noted
OVCAR-4 ovarian = settings: 10 µM unless noted
SK-OV-3 ovarian = settings: 10 µM unless noted
IGROV1 ovarian = settings: 10 µM unless noted
OVCAR-3 ovarian = settings: 10 µM unless noted
HS 578T breast = settings: 10 µM
NCI/ADR-RES ovarian = settings: 10 µM unless noted

Measured: growth

CCOC(=O)c1c(NC(=O)c2ccccc2)sc2c(O)c(CN(CC)CC)ccc12
active: SR leukemia 9.72% | OVCAR-8 ovarian 2.1% | SK-OV-3 ovarian -14.8% | OVCAR-3 ovarian -61.6%
inactive: RPMI-8226 leukemia 18.2% | OVCAR-5 ovarian 48.6% | OVCAR-4 ovarian 42.8% | IGROV1 ovarian 22.4% | HS 578T breast 26.9%

Cc1ccc(Nc2nc(NCCO)c3ccccc3n2)cc1C
active: OVCAR-8 ovarian 9.74% | SK-OV-3 ovarian -0.684% | OVCAR-3 ovarian -9.61%
inactive: SR leukemia 19% | RPMI-8226 leukemia 19.7% | OVCAR-5 ovarian 25.6% | OVCAR-4 ovarian 50.6% | IGROV1 ovarian 20.2% | HS 578T breast 36.1%

COc1ccc(C2CC(c3ccc(Nc4ccnc5cc(Cl)ccc45)cc3)=NN2c2ccccc2)cc1 (stereo unspecified)
inactive: SR leukemia 81% | RPMI-8226 leukemia 70.5% | OVCAR-8 ovarian 95.4% | OVCAR-5 ovarian 86.2% | OVCAR-4 ovarian 163% | SK-OV-3 ovarian 108% | IGROV1 ovarian 113% | OVCAR-3 ovarian 111% | HS 578T breast 105%

CCOC(=O)Nc1ccc2nc(-c3cscn3)[nH]c2c1
inactive: SR leukemia 23.3% | RPMI-8226 leukemia 43.1% | OVCAR-8 ovarian 57.8% | OVCAR-5 ovarian 85.9% | OVCAR-4 ovarian 89.7% | SK-OV-3 ovarian 56.5% | IGROV1 ovarian 42.6% | OVCAR-3 ovarian 22.8% | HS 578T breast 64.7%

COc1ccc(C2=NN(C=O)C(c3ccc(OS(=O)(=O)c4ccc(C)cc4)c(OC)c3)C2)cc1 (stereo unspecified)
inactive: SR leukemia 23.5% | RPMI-8226 leukemia 40.3% | OVCAR-8 ovarian 59.6% | OVCAR-5 ovarian 89.9% | OVCAR-4 ovarian 40.5% | SK-OV-3 ovarian 84.3% | IGROV1 ovarian 79.1% | OVCAR-3 ovarian 60.8% | HS 578T breast 60.1%

Cc1cc(C)cc(CCCCCCCCCCCCCCCCCC(=O)O)c1
inactive: SR leukemia 107% | RPMI-8226 leukemia 99.4% | OVCAR-8 ovarian 103% | OVCAR-5 ovarian 103% | OVCAR-4 ovarian 105% | SK-OV-3 ovarian 105% | IGROV1 ovarian 108% | OVCAR-3 ovarian 102%

CCN(CC)CCCC(C)N/C(c1cccc(OC)c1)=c1\c(=O)[nH]n(-c2c3ccccc3nc3ccccc23)c(=O)\c1=C(/NC(C)CCCN(CC)CC)c1cccc(OC)c1 (stereo unspecified)
active: SR leukemia 0.449% | RPMI-8226 leukemia -37.3% | OVCAR-8 ovarian -7.7% | OVCAR-5 ovarian 1.41% | OVCAR-4 ovarian -48.1% | SK-OV-3 ovarian -10.1% | IGROV1 ovarian -6.96% | OVCAR-3 ovarian -36.6%

Cc1cc(C)c2c(n1)sc1c(Nc3ccc(Cl)cc3Cl)ncnc12
active: SR leukemia 4.08% | OVCAR-8 ovarian 3.79%
inactive: RPMI-8226 leukemia 28.4% | OVCAR-5 ovarian 57.5% | OVCAR-4 ovarian 68% | SK-OV-3 ovarian 22.2% | IGROV1 ovarian 69.5% | OVCAR-3 ovarian 57.3% | HS 578T breast 90.7% | NCI/ADR-RES ovarian 17.9%

CNCCCNc1ccnc2cc(Cl)ccc12
inactive: OVCAR-5 ovarian 13.1%
active: SR leukemia 3.67% | RPMI-8226 leukemia -12.3% | OVCAR-8 ovarian 1.62% | OVCAR-4 ovarian -21.3% | SK-OV-3 ovarian 5.19% | IGROV1 ovarian -21.7% | OVCAR-3 ovarian -31.2% | HS 578T breast -3.8%

FC1(F)CCN(Cc2c[nH]c3cc(Cl)ccc23)C[C@H]1CCc1ccccc1
inactive: SR leukemia 51.6% | RPMI-8226 leukemia 34% | OVCAR-8 ovarian 47.7% | OVCAR-5 ovarian 80.5% | OVCAR-4 ovarian 56.7% | SK-OV-3 ovarian 84% | IGROV1 ovarian 40.8% | OVCAR-3 ovarian 54.6% | HS 578T breast 56.6% | NCI/ADR-RES ovarian 37.2%

CCCNC(=S)N/N=C(\C)c1ccccn1
active: IGROV1 ovarian 9.27%
inactive: SR leukemia 10% | RPMI-8226 leukemia 20% | OVCAR-8 ovarian 25.2% | OVCAR-5 ovarian 49.3% | OVCAR-4 ovarian 14.8% | SK-OV-3 ovarian 29.3% | OVCAR-3 ovarian 41.4% | HS 578T breast 32.9% | NCI/ADR-RES ovarian 11.5%

COc1ccc([C@@H]2[C@@H](Oc3ccccc3)C(=O)N2c2cc(OC)c(OC)c(OC)c2)cc1F
active: SR leukemia 5.09% | RPMI-8226 leukemia 3.15% | OVCAR-8 ovarian 6.55% | OVCAR-3 ovarian 1.08%
inactive: OVCAR-5 ovarian 19.8% | OVCAR-4 ovarian 39% | SK-OV-3 ovarian 16.6% | IGROV1 ovarian 18.5% | HS 578T breast 26% | NCI/ADR-RES ovarian 12.2%

COc1ccc(-n2nc(C(=O)NCC(=O)Nc3nc4cc(OC)ccc4s3)c3ccccc3c2=O)cc1
active: OVCAR-8 ovarian -12.4% | OVCAR-4 ovarian -20.4% | SK-OV-3 ovarian -18.5% | IGROV1 ovarian -3.66% | OVCAR-3 ovarian 3.53% | HS 578T breast -4.47% | NCI/ADR-RES ovarian 1.75%
inactive: SR leukemia 86.8% | RPMI-8226 leukemia 39.1% | OVCAR-5 ovarian 44.6%

COc1c(B(O)O)cccc1-c1nc2c(F)cc3n[nH]c(C)c3c2c2c1CCCC2
inactive: SR leukemia 42% | OVCAR-8 ovarian 17.3% | OVCAR-4 ovarian 43.7% | IGROV1 ovarian 16.3% | NCI/ADR-RES ovarian 36.4%
active: RPMI-8226 leukemia 6.03% | OVCAR-5 ovarian 8.74% | SK-OV-3 ovarian -1.49% | OVCAR-3 ovarian 9.19% | HS 578T breast 9.55%

CCOC(=O)c1ccc(NC(=O)NC2=NCCS2)cc1
inactive: SR leukemia 17.6% | RPMI-8226 leukemia 13.9% | OVCAR-8 ovarian 27.1% | OVCAR-5 ovarian 96.5% | OVCAR-4 ovarian 70.6% | SK-OV-3 ovarian 11.5% | IGROV1 ovarian 21.5% | HS 578T breast 42.7%
active: OVCAR-3 ovarian -53.7%

FC(F)(F)c1ccc(/C=N/Nc2nnc3n2N=C(c2ccc(Cl)cc2)CS3)cc1
active: HS 578T breast 8.3%
inactive: SR leukemia 79.7% | RPMI-8226 leukemia 85.1% | OVCAR-8 ovarian 19.9% | OVCAR-5 ovarian 92.7% | OVCAR-4 ovarian 17.4% | SK-OV-3 ovarian 40.8% | IGROV1 ovarian 49.2% | OVCAR-3 ovarian 46.7% | NCI/ADR-RES ovarian 47.4%

CC(=O)N1N=C(c2ccc(C)cc2)CC1c1cn(-c2ccccc2)nc1-c1cccc(Nc2ccnc3cc(Cl)ccc23)c1 (stereo unspecified)
active: SR leukemia -4.15% | RPMI-8226 leukemia -11%
inactive: OVCAR-8 ovarian 46.4% | OVCAR-5 ovarian 133% | OVCAR-4 ovarian 120% | SK-OV-3 ovarian 114% | IGROV1 ovarian 48.9% | OVCAR-3 ovarian 84.7% | HS 578T breast 80.3%

Nc1nc2c(c3ncccc13)C(c1ccccc1)Cc1ncccc1-2 (stereo unspecified)
inactive: SR leukemia 40.7% | RPMI-8226 leukemia 87.4% | OVCAR-8 ovarian 93.5% | OVCAR-5 ovarian 92.8% | OVCAR-4 ovarian 94.1% | SK-OV-3 ovarian 87.3% | IGROV1 ovarian 63.3% | OVCAR-3 ovarian 62.2% | HS 578T breast 87.2% | NCI/ADR-RES ovarian 67.7%

O=C(/C=C/c1ccccc1)C(Br)C(Br)c1ccccc1 (stereo unspecified)
active: SR leukemia -28% | RPMI-8226 leukemia -42.2% | OVCAR-8 ovarian -20.7% | IGROV1 ovarian -45.5% | OVCAR-3 ovarian -31.1%
inactive: OVCAR-5 ovarian 38.3% | OVCAR-4 ovarian 13% | SK-OV-3 ovarian 86.1% | HS 578T breast 100% | NCI/ADR-RES ovarian 39.7%

CCN(CC)C(Cl)=Nc1ccc(Cl)cc1
inactive: SR leukemia 84.3% | RPMI-8226 leukemia 95.1% | OVCAR-8 ovarian 106% | OVCAR-5 ovarian 105% | OVCAR-4 ovarian 108% | SK-OV-3 ovarian 102% | IGROV1 ovarian 109% | OVCAR-3 ovarian 107% | HS 578T breast 101% | NCI/ADR-RES ovarian 106%

CNC(=O)c1cc(Oc2ccc(NC(=O)c3nc(S(C)(=O)=O)n(C)c3-c3ccc(F)cc3)cc2)ccn1
inactive: SR leukemia 60.2% | RPMI-8226 leukemia 55.6% | OVCAR-8 ovarian 75.8% | OVCAR-5 ovarian 104% | OVCAR-4 ovarian 67.1% | SK-OV-3 ovarian 58.9% | IGROV1 ovarian 54.3% | OVCAR-3 ovarian 69.6% | HS 578T breast 76.9% | NCI/ADR-RES ovarian 77.8%

CN=C1C=C/C(=N/N=c2/ccn(O)cc2C)C=C1C
inactive: SR leukemia 90.5% | RPMI-8226 leukemia 77.1% | OVCAR-8 ovarian 94.2% | OVCAR-5 ovarian 83.2% | OVCAR-4 ovarian 97.5% | SK-OV-3 ovarian 102% | IGROV1 ovarian 129% | OVCAR-3 ovarian 117% | HS 578T breast 110% | NCI/ADR-RES ovarian 97.4%

CC(=O)c1c(O)c(C)c(O)c2c1OC1=CC(=O)/C(=C(/C)N)C(=O)C12C (stereo unspecified)
inactive: SR leukemia 69% | RPMI-8226 leukemia 68.6% | OVCAR-8 ovarian 81.8% | OVCAR-5 ovarian 98.5% | OVCAR-4 ovarian 88.1% | SK-OV-3 ovarian 101% | IGROV1 ovarian 89.1% | OVCAR-3 ovarian 103% | HS 578T breast 91.5%

CC(=O)c1ccc(Nc2nc(Cl)nc(Oc3c(Cl)cccc3Cl)n2)cc1
inactive: SR leukemia 82.3% | RPMI-8226 leukemia 70% | OVCAR-8 ovarian 92.5% | OVCAR-5 ovarian 105% | OVCAR-4 ovarian 67.2% | SK-OV-3 ovarian 100% | IGROV1 ovarian 89.1% | OVCAR-3 ovarian 90.9% | HS 578T breast 74.3% | NCI/ADR-RES ovarian 93.6%

COCCCNCC(=O)Nc1c(C)cccc1C
inactive: SR leukemia 100% | RPMI-8226 leukemia 108% | OVCAR-8 ovarian 107% | OVCAR-5 ovarian 104% | OVCAR-4 ovarian 111% | SK-OV-3 ovarian 112% | IGROV1 ovarian 140% | OVCAR-3 ovarian 122% | HS 578T breast 124% | NCI/ADR-RES ovarian 105%

O=C1Nc2ccccc2/C1=C/c1c[nH]c2ccccc12
inactive: SR leukemia 77.5% | RPMI-8226 leukemia 77.1% | OVCAR-8 ovarian 84.9% | OVCAR-5 ovarian 105% | OVCAR-4 ovarian 71.7% | SK-OV-3 ovarian 95.7% | OVCAR-3 ovarian 93.5% | HS 578T breast 67.6% | NCI/ADR-RES ovarian 89.6%
active: IGROV1 ovarian 2.73%

FC(F)(F)C1=NNC(c2ccc3ccccc3c2)=NN1
inactive: SR leukemia 95% | RPMI-8226 leukemia 94% | OVCAR-8 ovarian 97.4% | OVCAR-5 ovarian 96.9% | OVCAR-4 ovarian 96.2% | SK-OV-3 ovarian 104% | IGROV1 ovarian 103% | OVCAR-3 ovarian 101% | HS 578T breast 95.9%

C#CC[C@@H]1C[C@]2(C)[C@H]3CC[C@@H]4[C@H]5C(C(=C)C)CC[C@]5(C(=O)NCCN(CCN)CCN)CC[C@@]4(C)[C@]3(C)CC[C@H]2C(C)(C)[C@H]1OC(C)=O (stereo partly specified)
active: SR leukemia -0.547%
inactive: RPMI-8226 leukemia 58.3% | OVCAR-8 ovarian 72.1% | OVCAR-5 ovarian 63.3% | OVCAR-4 ovarian 21.7% | SK-OV-3 ovarian 105% | IGROV1 ovarian 98% | OVCAR-3 ovarian 48.7% | HS 578T breast 115% | NCI/ADR-RES ovarian 95.4%
